Screening results from PubChem BioAssay.
ADAM17 inh = ADAM17 inhibitors, primary screen, biochemical, QFRET; 370,000 compounds, 0.83% hits; inhibition, % at 6.95 µM; Disintegrin and metalloproteinase domain-containing protein 17 (Homo sapiens), P78536; recombinant ADAM17, EDANS/DABCYL FRET peptide cleavage;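 active = inhibition above the mean of compounds lying between control limits plus 3 SD, set per campaign, cut at about 8.5% in these data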
PLC-gamma1 inh = PLC-gamma1 enzyme inhibitors, primary screen, biochemical, fluorescence, purified enzyme | fluorogenic substrate | 1-phosphatidylinositol 4,5-bisphosphate phosphodiesterase gamma-1 (Homo sapiens), P19174 | 370,000 compounds, 0.84% hits | inhibition, % at 12.2 µM
PLCb3 inh = human PLC-beta3 inhibitors, primary screen, biochemical, fluorescence | Purified PLC-beta3, fluorogenic substrate | inhibition, % at 12.2 µM | 370,000 compounds, 0.18% hits | AID 720704, 2013; in the data active = inhibition above about 11%
KLK7 zymogen act = proKLK7 zymogen activators, primary screen, biochemical, fluorescence intensity | 370,000 compounds, 0.9% hits | purified proKLK7, EDANS-DABCYL substrate fluorescence; 100% is mature enzyme control, 0% vehicle | activation, % at 7 µM;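 active = activation above the mean of all tested compounds plus 3 SD, computed per campaign excluding outliers beyond control limits, cut at about 13% in these data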
Target sequence (P49862 whole entry, looked up): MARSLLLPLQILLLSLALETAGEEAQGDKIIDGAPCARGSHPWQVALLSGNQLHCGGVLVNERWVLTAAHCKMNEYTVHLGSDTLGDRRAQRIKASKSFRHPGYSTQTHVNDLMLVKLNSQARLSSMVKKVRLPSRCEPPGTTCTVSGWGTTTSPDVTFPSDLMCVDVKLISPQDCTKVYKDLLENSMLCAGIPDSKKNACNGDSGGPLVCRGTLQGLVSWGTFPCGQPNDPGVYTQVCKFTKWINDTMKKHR
ADAM10 inh = human ADAM10 inhibitors, primary screen, biochemical, QFRET, HTS; Disintegrin and metalloproteinase domain-containing protein 10 (Homo sapiens), O14672; 370,000 compounds, 0.62% hits; inhibition, % at 7 µM; recombinant ADAM10, EDANS/DABCYL FRET peptide cleavage, 3 h; AID 720582, 2013;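 active = inhibition above a per-campaign cutoff equal to the mean of compounds falling between control-based bounds plus 3 SD, cut at about 20% in these data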
PLCgamma1 ctr = PLC-gamma1 enzyme inhibitors, counter-screen for PLC-beta3 inhibitor project, biochemical, fluorescence; shares compounds with PLC-gamma1 inh; purified PLC-gamma1, fluorogenic substrate; inhibition, % at 12.3 µM; 3,300 compounds, 3.1% hits; AID 743258, 2014
PLCb3 confirm = PLC-beta3 inhibitor confirmation, biochemical, fluorescence, purified enzyme. 3,300 compounds, 1% hits. fluorogenic substrate fluorescence. shares compounds with PLC-gamma1 inh. inhibition, % at 12.3 µM; in the data active = inhibition above about 11%
Hits are given with their value; . = inactive; / = no result given. Most compounds without a hit are left out; they make up all but 2.9% or so of the library. Rule as the data show it, unless noted: active = inhibition above about 9.5%; inactive = the rest.

SMILES	ADAM17 inh	PLC-gamma1 inh	PLCb3 inh	KLK7 zymogen act	ADAM10 inh	PLCgamma1 ctr	PLCb3 confirm
COc1cc(C(=O)N(Cc2ccccc2)c2cccc(C)c2)ccc1OC(F)F	.	.	.	.	.	/	/
Oc1ccc(C[C@@H](CN2CCC[C@@H]2CN2C(=S)NC[C@@H]2Cc2ccccc2)N2C[C@H](Cc3ccccc3)N(CCc3ccccc3)C2=S)cc1	.	.	.	.	.	/	/
CCOC(=O)N1CCC(NC(=O)c2cc(S(=O)(=O)NCCc3ccccc3)ccc2F)CC1	.	.	.	.	.	/	/
CCCCCCN1CCN(C2CN(Cc3cn(Cc4ccc(C)cc4)nn3)S(=O)(=O)C2)CC1 (stereo not drawn)	.	14.5	.	.	.	.	.
O=C(Nc1cc(Sc2nc3ccccc3s2)cc([N+](=O)[O-])c1)c1ccccc1	.	.	.	.	.	/	/
O=C(N[C@H]1C/C=C\C[C@H](CC(=O)N(CCO)Cc2ccccc2)C(=O)N[C@H](Cc2c[nH]c3ccccc23)COC1=O)OCC1c2ccccc2-c2ccccc21	.	.	.	.	.	/	/
COc1ccc2sc(-c3ccc(N(C)C)cc3)c(-c3cnc(OC)nc3)c2c1	.	.	.	.	.	/	/
N#C/C(=C\c1ccco1)C(=O)NCC1CCCO1 (stereo not drawn)	.	11	13	.	.	.	.
O=C(N[C@H](Cc1ccccc1)C(=O)NCCCc1ccccc1)[C@H]1O[C@@H](n2ccc(=O)[nH]c2=O)[C@H](O)[C@@H]1O	.	.	.	.	.	/	/
CN(C)c1ccc(NC(=S)NC(=O)/C=C/c2ccc(Cl)cc2)cc1	.	.	.	.	.	/	/
CCN1CCN(CC(=O)NC2CCCC2)C(=O)C1=O	.	13	.	.	.	.	.
COc1ccc(NS(=O)(=O)c2cccc(C(=O)NCCCn3ccnc3)c2)cc1	.	10.8	.	.	.	.	.
O=C(CSc1ccc(-c2cccc([N+](=O)[O-])c2)nn1)N1CCCCC1	.	14	.	.	.	.	.
COc1ccccc1C(=O)NCCC(=O)Nc1ccc(S(=O)(=O)N2C(C)CCCC2C)cc1 (stereo not drawn)	.	.	.	.	.	/	/
COc1ccc(CCC(=O)NNC(=O)c2cc(Cl)ccc2OC)cc1OC	.	.	.	.	.	/	/
COc1ccc(C(C)c2cc3c(cc2OCC(=O)O)OCO3)cc1 (stereo not drawn)	.	.	21	.	.	.	.
O=C(Cc1ccc(NC2=NC3CS(=O)(=O)CC3S2)cc1)NCc1ccc(Cl)cc1 (stereo not drawn)	.	11	.	.	.	.	.
Cc1cnc2ccc(F)cc2c1	.	12	.	.	.	.	.
O=c1c2cc3cc(Cl)ccc3nc2ncn1Cc1ccc(Oc2ccccc2)cc1	.	.	.	.	.	/	/
COc1cccc(-c2nnc(SCC(=O)Nc3ccc(OCc4ccccc4)cc3)n2Cc2ccco2)c1	.	.	.	.	.	/	/
COc1ccc(-c2sc3ccc(N4CCOCC4)cc3c2C#CCCO)cc1	.	.	.	.	.	/	/
C[N+]1=C(N)N[C@@]2(C=C3CCCCC3n3c(=O)n(-c4ccccc4)c(=O)n32)C1 (stereo partly drawn)	.	.	.	.	.	/	/
COc1ccc(N2CCN(C(=O)CCNC(=O)c3ccc(C(C)(C)C)cc3)CC2)cc1	.	.	.	.	.	/	/
CCOC(=O)Cc1c(C)nc(N)[nH]c1=O	.	.	.	.	.	/	/
CC(=O)c1c(C)[nH]c(C(=O)N(C)CC(=O)Nc2ccc(Cl)c(C(F)(F)F)c2)c1C	.	.	.	.	.	/	/
SMILES	ADAM17 inh	PLC-gamma1 inh	PLCb3 inh	KLK7 zymogen act	ADAM10 inh	PLCgamma1 ctr	PLCb3 confirm
COc1ccc(NS(=O)(=O)c2cc(NC(=O)c3cccnc3Cl)ccc2N2CCCC2)cc1	.	10	.	.	.	.	.
CCCCN1CCS(=O)(=O)N(Cc2cn(Cc3cccc(Cl)c3)nn2)C(C(=O)OC)C1 (stereo not drawn)	.	.	.	.	.	/	/
O=c1c(-c2ccccc2)n[nH]c2ccccc12	.	.	.	.	.	/	/
Cc1cc(Cl)ccc1NC(=O)Nc1c(C)n(-c2ccccc2)c(=O)n1C	.	9.6	.	.	.	.	.
N#Cc1ccccc1COC(=O)c1cc(S(=O)(=O)N2CCOCC2)ccc1F	.	.	.	.	.	/	/
COCCCNC(=O)[C@H]1O[C@@H](n2cnc3c(=O)[nH]c(N)nc32)[C@H](O)[C@@H]1O	.	.	.	.	.	/	/
CCCCCN(C(=O)CCC(=O)OC(C)C(=O)Nc1ccccc1C)c1c(N)n(CCCC)c(=O)[nH]c1=O (stereo not drawn)	.	.	.	.	.	/	/
NC(=O)C1=CN([C@@H]2O[C@H](COP(=O)(O)OP(=O)(O)OC[C@H]3O[C@@H](n4cnc5c(N)ncnc54)[C@H](O)[C@@H]3O)[C@@H](O)[C@H]2O)C=CC1	.	29	.	.	.	32	.
O=C1/C(=C/C=C/c2ccco2)SC(=S)N1c1ccc(O)cc1	.	22	.	.	.	.	.
Cc1ccc(C)c(OCC(O)CN2CCC(C)CC2)c1C (stereo not drawn)	.	11	.	.	.	.	.
CCCS(=O)(=O)N1CCC(C(=O)NCCN2CCC(Cc3ccccc3)CC2)CC1	.	15	13	.	.	.	.
COc1cc(C23CCCN(CCC(C(C)(C)C)C2)C32OCCO2)cc(OC)c1OC (stereo not drawn)	.	11	.	.	.	.	.
O=C1c2cccn2CC2Cc3ccccc3N12 (stereo not drawn)	.	.	.	/	.	/	/
Cc1cc2c(c(=O)o1)[C@@]1(C(=O)N(C)c3ccccc31)C1=C(CC(C)(C)OC1=O)O2	.	.	.	.	.	/	/
CSc1cnn(CCC#N)c(=O)n1	.	12	.	.	.	.	.
CC1(C(=O)NCc2cccc(C(F)(F)F)c2)CCN1Cc1cc2ccccc2o1 (stereo not drawn)	.	.	.	.	.	/	/
CC1CN(C(=O)C(C)Sc2nc3ccccc3s2)CC(C)O1 (stereo not drawn)	.	.	.	.	.	/	/
COc1ccc(S(=O)(=O)Nc2c(F)cccc2F)cc1	.	13.5	.	.	.	.	.
O=c1[nH]ncc(N/N=C\c2ccncc2)c1Cl	.	.	11	.	.	.	.
Cc1nc(NCCOc2ccccc2)sc1C(=O)Nc1ccccc1	.	12	.	.	.	.	.
FC(F)(F)c1ccccc1N/N=C/c1cccnc1	.	10.4	.	.	.	.	.
CSc1nc(C)c(Cc2ccccc2)c(=O)[nH]1	.	11	.	.	.	.	.
Cc1ccc(C(OCC(O)CNCc2ccc(F)cc2)c2ccccc2)cc1 (stereo not drawn)	.	17	.	.	.	.	.
